A selection: hits, their analogues and other compounds. The true share with any hit is near 3.6%.
Pf apPOL block = Pf-apPOL inhibitors, biochemical, fluorescence | Plasmodium falciparum apicoplast DNA polymerase (apPOL) | Recombinant Pf-apPOL, molecular beacon fluorescence, 1.5 h | inhibition, % at 10 µM | hit rate 0.25% among 210,000 | AID 1794808, 2022
mHTT-CaM PPI inh = mutant huntingtin-calmodulin interaction inhibitors – biochemical, AlphaScreen, primary screen | hit rate 3.6% among 190,000 | AlphaScreen His-mHTT/GST-CaM binding, luminescence | inhibition, % at 15 µM | P42858
Numbers stand for hits; - = inactive; . = no result given. No stated cut-off is given here; in the data, active means inhibition above about 50%; inactive means the rest.

SMILES | Pf apPOL block | mHTT-CaM PPI inh
COc1ccc(C2CC(=O)Oc3c(C(CCN4CCN(c5ccccc5)CC4)c4ccc(N(C)C)cc4)c(OC)cc(OC)c32)cc1 (stereo not given) | - | 72.8
c1ccc(COc2ccc(-c3noc(C4CC4)n3)cc2)cc1 | - | -
O=c1oc2ccc(Cl)cc2n1CNc1ccccc1 | - | -
NCCNc1ccc([N+](=O)[O-])cc1C(=O)Nc1cccc(Cl)c1 | - | -
COc1ccccc1C=C1Oc2c(ccc3c2CN(c2ccc4c(c2)OCCO4)CO3)C1=O | - | -
CCn1c(-c2ccc(OC)c(F)c2)csc1=Nc1ccccc1 | - | 72
Cc1cc2c(cc(C(=O)N3CCOCC3)n2CC2CCC2)s1 | - | -
Cc1ccc2nc(-c3cc(N=Cc4ccc([N+](=O)[O-])cc4)ccc3O)oc2c1 | - | -
Cn1c(N2CCC(C(=O)Nc3ccc(F)cc3)CC2)cc(=O)n(C)c1=O | - | -
Cn1cc(C(=O)NCCn2nc(-c3ccco3)ccc2=O)nn1 | - | -
COc1ccc(-c2[nH]ncc2-c2cnc(C)s2)c(O)c1 | - | -
CCCC(=O)Nc1nc2ccc(S(=O)(=O)NC(=O)CCC)cc2s1 | - | -
Cc1ccccc1NC(=O)Cc1nc(-c2ccccn2)n[nH]1 | - | 100
O=C1NC(=Nc2ccccc2Cl)S/C1=C/c1ccc([N+](=O)[O-])o1 | - | 60.0
Cn1nc(NC(=O)c2cc(-c3ccccc3)on2)c2c1NC(=O)CC2c1cccs1 (stereo not given) | - | -
O=C1NC(=O)/C(=C/c2ccc(F)cc2)S1 | . | -
CN(CC(=O)N1N=C(c2ccc(F)cc2)CC1c1ccc(F)cc1)C(=O)C1CC1 (stereo not given) | - | -
Cc1ccc(NC(=O)N2CCC(N3CCN(Cc4ccccc4)C3=O)CC2)cc1C | - | -
CC(=O)Nc1nc2ccccc2n1CCN(C)C | - | -
COC(=O)c1ccc(Oc2coc3c4c(ccc3c2=O)OCN(Cc2ccc(OC)cc2)C4)cc1 | - | -
COc1ccc2nc(SC(=O)c3ccccc3Cl)nc(C)c2c1 | - | 99.0
Cc1cc(C)c(S(=O)(=O)n2cnc3ccccc32)c(C)c1 | - | -
O=c1nc(SCc2c(F)cccc2Cl)c2c([nH]1)CCCC2 | - | -
CC(=O)N1CCN(S(=O)(=O)c2ccc3c(c2)OCCCO3)CC1 | - | -
CCc1cccc(NC(=O)c2cc3c(CO)cnc(C)c3oc2=O)c1 | - | -
SMILES | Pf apPOL block | mHTT-CaM PPI inh
CC12CCC(CC1=NOC(=O)c1ccc(Cl)c([N+](=O)[O-])c1)C2(C)C (stereo not given) | - | -
CCOc1ccccc1C1SCC(C(=O)O)N1C(C)=O (stereo not given) | - | -
O=[N+]([O-])c1ccccc1S(=O)(=O)Nc1ccc(Nc2ccccc2)cc1 | - | 90
COc1ccc(Nc2ncc3c(n2)CCN(Cc2cccc(C)c2)C3)c(OC)c1 | - | -
Cc1c(C(=O)O)c(-c2ccccc2)nn1-c1ccccc1 | - | -
COc1ccc(NC(c2cccnc2)c2ccc3cccnc3c2O)cc1 (stereo not given) | - | 99
Cc1cc(COC(=O)C2N3C(=O)[C@@H](NC(=O)COc4ccccc4)[C@H]3SC2(C)C)on1 (stereo not given in full) | - | -
CCc1cc2c(=O)c(-c3nc(C)cs3)coc2c(CN2CC3CC(C2)c2cccc(=O)n2C3)c1O (stereo not given) | - | -
C=CCc1ccccc1OCC(O)CN1CCN(c2ccccc2)CC1 (stereo not given) | - | 74.4
O=C(NC1CCCC1)c1ccc(-c2cccc(F)c2)nc1 | - | -
C=CS(=O)(=O)c1sc(Cl)c(N2CCOCC2)c1[N+](=O)[O-] | - | 60
CC(C)n1cc(C2=CCN(C(=O)Nc3ccc(Cl)cc3)CC2)c2cccnc21 | - | -
CC(=O)NC(c1cccc(Cl)c1)c1cc(Cl)c2cccnc2c1O (stereo not given) | - | 100.0
Cc1ccc2nc(/C(C#N)=C/c3ccc(-c4ccc5c(c4)C(=O)NC5=O)o3)[nH]c2c1 | - | 68.0
CCN(CC)c1ccc(NC(=O)c2ccc(OC)c([N+](=O)[O-])c2)cc1 | - | 62
CCc1nnc(NC(=O)c2c(OC)cccc2OC)s1 | - | -
COc1cccc(C=C2Oc3c(ccc4c3CN(Cc3ccccn3)CO4)C2=O)c1 | - | 99.3
Cc1cccc(NC(=O)N2CC3CCCN3c3ccccc32)c1 (stereo not given) | - | 74
CC(/C=C1\SC(=S)N(CC(=O)O)C1=O)=C\c1ccccc1 | - | .
O=C(CCN1CCCCC1)Nc1c(-c2ccccc2)c2cc(Br)ccc2[nH]c1=O | - | 99
Cc1csc(-c2nnc(NC(=O)COc3ccccc3F)o2)c1 | - | -
COc1cccc(C=C2Oc3c(ccc4c3CN(c3ccc5c(c3)OCCO5)CO4)C2=O)c1OC | - | 77
COc1cccc(C2C(C(=O)Nc3ccccc3)=C(C)Nc3nc(-c4ccccc4)nn32)c1OC (stereo not given) | - | 70
Cc1ccc2c(c1)/C(=C/c1ccccc1Cl)C(=O)N2 | - | -
CC(C)CCNC(=O)c1cn2cc(Cl)ccc2n1 | - | -
SMILES | Pf apPOL block | mHTT-CaM PPI inh
O=[N+]([O-])c1ccc(SC2=NCCS2)c([N+](=O)[O-])c1 | - | .
COc1ccc(Oc2coc3c(CN4CCCCCC4)c(O)ccc3c2=O)cc1 | - | 97.0
CC(=O)N(C)c1ccc(NC(=O)c2ccc(Cn3cc(Br)cn3)cc2)cc1 | - | -
Cc1ccc(C(=O)N2CCC(CCNS(=O)(=O)c3cccc(C)c3)CC2)cc1 | - | -
COCCN=C1Nc2ccccc2NC12CCCN(C(=O)Cc1c(F)cccc1Cl)C2 (stereo not given) | - | -
O=C(c1cccs1)N1CCCC(OCc2cc(F)ccc2F)C1 (stereo not given) | - | -
Cc1ccc2n1CCn1cc(-c3ccc(Br)cc3)cc1-2 | - | 99
COc1ccc(C2=NC3(CCCCC3)N(CC(=O)Nc3cccc(Cl)c3)C2=O)cc1 | - | -
Cc1nc2ccc(NC(=O)N3CCN(c4ccccn4)CC3)cc2nc1C | - | -
N#CCOc1nc(-c2ccccc2)cc(-c2ccco2)c1C#N | - | .
O=C(O)C1Nc2c(Cl)cc(Cl)c(Cl)c2C2C=CCC12 (stereo not given) | . | 96
COc1cccc(OCCSc2nc3ccccc3s2)c1 | - | 96
CC(C)n1c(=O)c(NCc2cccc(F)c2)nc2ccncc21 | - | -
COc1ccc(OC)c(NC(=O)c2c(NCc3cccnc3)sc3c2CCC3)c1 | - | 81.0
COc1ccc(Oc2ccc([N+](=O)[O-])cc2C(=O)Nc2ccc(S(N)(=O)=O)cc2)cc1 | - | .
COc1cc(OC)c2c(c1C(CCN1CCOCC1)c1ccc(N(C)C)cc1)OC(=O)CC2c1ccc(N(C)C)cc1 (stereo not given) | - | 99.8
CCC(=O)N1CCc2sc(C(=O)N3CCC(Cc4ccccc4)CC3)cc2C1 | - | -
Cc1[nH]c(=O)c(C(=O)O)c(C)c1[N+](=O)[O-] | . | -

From PubChem BioAssay
